Results: the supplement of paper PMC6555819

What was measured:
Experiment in all cases: PBM binding z-score (relative to random genomic background probes); higher = stronger binding; sequences stand for … in GC…GCGATTGACAGCGTAGAATGAAGG
[1] = tested on: RARb homodimer (NR concentration 270 nM)
How it was run: (§1)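 Custom Agilent 4×180K protein-binding microarrays carried double-stranded probes, each with a 34-nt variable region. These regions held direct-repeat seeds, single-nucleotide variants, half-site ablations and random human genomic background sequences. Ligand-free nuclear receptor dimers were incubated on the arrays for 1 h, antibodies against each partner (one per run) detected binding, and scanned fluorescence was regression-normalized. Binding z-scores take the random background probes as reference.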

[2] = tested on: RARg:RXRa (NR concentration 270 nM, RXRa partner concentration 90 nM)
How it was run: as §1

[3] = tested on: RARg homodimer (NR concentration 270 nM)
How it was run: as §1

[4] = tested on: RXRa DBDmut IVT, anti-RXR (DBD mutation: RXRa K156A/R161A, NR concentration 90 nM)
How it was run: as §1

[5] = tested on: RXRa homodimer (NR concentration 180 nM)
How it was run: as §1

[6] = tested on: THRa:RXRa (NR concentration 90 nM, RXRa partner concentration 90 nM)
How it was run: as §1

[7] = tested on: THRa homodimer (NR concentration 90 nM)
How it was run: as §1

[8] = tested on: VDR homodimer (NR concentration 270 nM)
How it was run: as §1

Row | Sequence | PBM binding z-score [1] | PBM binding z-score [2] | PBM binding z-score [3] | PBM binding z-score [4] | PBM binding z-score [5] | PBM binding z-score [6] | PBM binding z-score [7] | PBM binding z-score [8]
1 | CGAACTAGGTCAAAGGAGAGTGAAAGGCGACGTA | 2.43 | 3.75 | 4.22 | 1.62 | 3 | 2.32 | 0.277 | 0.0165
2 | ATATGTTGGTTAGGGTCATTCAGAAAGTAGGGAA | 3.19 | 3.79 | 2.71 | 2.64 | 5.05 | 4.08 | 3.71 | 4.01
3 | CTATATAGGTTAAGGGGGTCATTCAGTTTGAAAG | 3.8 | 5.72 | 4.34 | 2.61 | 6.69 | 4.18 | 1.99 | 6.17
4 | TCTAGCAGGCCATAGGGTCACTCAAGAGGTACGG | 3.27 | 3.6 | 2.95 | 0.333 | 3.87 | 3.25 | 1.93 | 1.64
5 | CGTCAAAGTTCAAGGTTACGTAACAGAAAGCAGC | 4.45 | 5.57 | 6.33 | 4.73 | 4.85 | 3.43 | 1.33 | 3.55
6 | ATATGTAGGTTAGGCTCATTCAGAAAGTAGGGAA | 0.0368 | 0.252 | 0.612 | 0.0964 | 0.205 | 0.086 | -0.237 | -0.178
7 | TTAACAAGGTGAAAGGTCGTTGATGCACGCCTTG | 2.51 | 4.28 | 2.1 | 0.328 | 6.17 | 3.51 | 0.757 | 1.24
8 | CCTAGTTGGTCAGGAGGTCCCACACCGGATATGA | 0.775 | 0.48 | 0.629 | -0.686 | 0.0541 | -0.131 | 0.411 | 0.335
9 | TCTAGTTGGTCACGGGGGTCACACACGACGGGTA | 4.5 | 6.36 | 5.7 | 2.07 | 6.5 | 4.03 | 3.01 | 4.15
10 | AGAGTGAGGTTACCAAAGATCAGGGAAACGCTTG | 1.61 | 2.25 | 1.78 | 0.473 | 2.81 | 2.84 | 1.16 | 0.671
11 | TCGAGTAGGTTACGGGGGCAGTCAGGGATGAAGA | 2.06 | 2.82 | 2.3 | 1 | 2.21 | 2.81 | 1 | 1.25
12 | TATACAGGATCAAAGGCCAGAGTACGAATGTCGA | 0.878 | 0.959 | 1.02 | -0.32 | 0.857 | -0.0517 | -0.472 | 0.376
13 | CTATGTAGGTTCAGGGGGTCATTCAGTTTGAAAG | 3.91 | 5.72 | 3.84 | 3.68 | 7.14 | 3.7 | 2.11 | 6.83
14 | GATACAGGGTCAAGGCCAGAATACGCGTATTGAT | 3.49 | 5.5 | 4.93 | 2.08 | 5.95 | 3.62 | 1.21 | 1.6
15 | CTAAGTAGGTTAAGGGGGTCATTCAGTTTGAAAG | 3.97 | 4.97 | 4.03 | 2.69 | 5.62 | 3.64 | 2.28 | 6.08
16 | CCTACTGGGCCACGAAAGGGCATTGATTCAGTGA | 1.74 | 0.854 | 1.12 | -0.586 | 0.314 | 1.07 | -0.645 | -0.334
17 | CAAACTAGGTCACGAAAGGTCAAAGTTGAATGAC | 6.02 | 8.01 | 8.58 | 2.59 | 8.85 | 5.01 | 2.88 | 3.89
18 | AAATGTAGGTTAGGGTCATTCAGAAAGTAGGGAA | 3.49 | 3.99 | 3.4 | 2.78 | 5.29 | 4.02 | 3.35 | 3.92
19 | CGTCCAAGGTCAGCAGGTCACTGAAAGCGACGTG | 5.25 | 7.24 | 7.65 | 2.86 | 6.51 | 4.32 | 2.37 | 1.88
20 | CGAACTAGGTCACCAGGACGGTGAAGAGGTTGGA | 3.1 | 4.28 | 5.25 | 0.756 | 3.01 | 3.04 | 0.961 | 0.435
21 | CTATGTCGGTTAAGGGGGTCATTCAGTTTGAAAG | 4.04 | 4.91 | 4.15 | 2.98 | 5.04 | 3.9 | 3.17 | 6.54
22 | CAAACTAGGTCACCGGAAGGTCATAGTCCGCATG | 5.85 | 7.82 | 6.45 | 1.8 | 5.92 | 4.58 | 3.33 | 2.78
23 | ATCGAAAGGTCGTGAGGTGAGTACACAGAAAGGC | 3.12 | 4.77 | 4.06 | 1.6 | 5.77 | 3.39 | 1.68 | 1.92
24 | ATATGTAGGTTAGGGTCATCCAGAAAGTAGGGAA | 3.38 | 4.31 | 3.5 | 2.19 | 5.6 | 4.15 | 3.73 | 3.58
25 | CCTACTGGGCCAAAGGTCTTTGATTCCAATGCTC | 0.557 | 0.154 | 0.0453 | -0.198 | 0.321 | 0.0869 | -0.594 | -0.573
26 | CGAACTTGGTCAAAGGACAGTGAAAGGCGACGTA | 1.3 | 1.24 | 1.69 | -0.0652 | 0.736 | 0.657 | -0.391 | -0.0452
27 | CGAACTAGGTCACGAGGACAGTGAAGAGGTTGGA | 3.75 | 4.91 | 5.66 | 1.48 | 3.85 | 3.84 | 2.61 | 0.957
28 | ATATGTAGGTTAGGGTAATTCAGAAAGTAGGGAA | 1.35 | 1.05 | 0.966 | 0.835 | 1.16 | 1.72 | 1.34 | 1.11
